Experimental findings from PubChem BioAssay (Tox21) are described below.

Inconclusive results are not listed. Calls of active or inactive are those of the source. Calls come from the whole dose curve; as a rule, active = well fitted inhibition curve with a large enough effect in the repeat runs; inconclusive = weak or mixed curves; inactive = no such curve, though single readings can be large or run the other way.
% is set by controls: 0 for no effect and ±100 for the full control effect; potency is the fitted concentration of half-maximal effect.

Chain of Cytochrome P450 2D6 (Homo sapiens) (P10635 whole entry, looked up): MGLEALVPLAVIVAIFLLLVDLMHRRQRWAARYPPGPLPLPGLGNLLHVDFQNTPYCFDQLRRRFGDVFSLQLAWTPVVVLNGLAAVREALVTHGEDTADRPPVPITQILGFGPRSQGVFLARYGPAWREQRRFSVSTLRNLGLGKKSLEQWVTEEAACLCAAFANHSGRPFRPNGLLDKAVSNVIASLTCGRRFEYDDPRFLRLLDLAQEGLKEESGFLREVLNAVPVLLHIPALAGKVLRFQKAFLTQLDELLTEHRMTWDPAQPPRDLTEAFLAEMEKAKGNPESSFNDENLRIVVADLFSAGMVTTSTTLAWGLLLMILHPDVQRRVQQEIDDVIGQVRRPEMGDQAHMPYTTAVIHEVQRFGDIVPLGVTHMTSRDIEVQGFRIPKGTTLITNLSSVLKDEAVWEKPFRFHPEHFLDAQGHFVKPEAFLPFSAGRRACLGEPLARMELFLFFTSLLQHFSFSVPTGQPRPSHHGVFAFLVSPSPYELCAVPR

The target of the first experiment is Cytochrome P450 2D6 (Homo sapiens) (UniProt P10635). In words: Cytochrome P450 Family 2 Subfamily D Member 6 (CYP2D6) small molecule antagonists: luciferase reporter qHTS assay (AID 1671196). Note: nearly all actives have a fitted effect of over 50% in size. Particulars: P450-Glo CYP2D6 enzyme assay, luciferin luminescence, 1 h; series mostly up to 115 µM; activity change, negative = inhibition: at the top concentration. Summed up:
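Enzyme and proluciferin substrate were first combined with test chemical for 10 min at room temperature. Adding NADPH regeneration solution started a 1 h reaction, stopped with luciferin detection reagent and read by luminescence 20 min later.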
Consider `C=CCCCCCCCCCCCC`, for which the “activity change, negative = inhibition” value was -5.64% (inactive).

With `C=C(C)C(=O)OCCOP(=O)(O)OCCOC(=O)C(=C)C`, the “activity change, negative = inhibition” value was -19.3% (inactive).

For `CC(C)C[C@H](NC(=O)CNC(=O)[C@H](Cc1ccc(O)cc1)NC(=O)[C@H](CO)NC(=O)[C@H](Cc1c[nH]c2ccccc12)NC(=O)[C@H](Cc1cnc[nH]1)NC(=O)[C@@H]1CCC(=O)N1)C(=O)N[C@@H](CCCN=C(N)N)C(=O)N1CCC[C@H]1C(=O)NCC(N)=O` (stereo in doubt), the “activity change, negative = inhibition” value is -16.5% [at 53 µM] (inactive).

Regarding `C=COCCOCCOCCOC=C`, the “activity change, negative = inhibition” value was -3.64% (inactive).

With `Cc1cccc(OCC(O)CNC(C)(C)C)c1C` (stereo unspecified), the Potency is 13.8 µM (active).

`C=C(C)C(=O)OCCNC(C)(C)C`: the “activity change, negative = inhibition” value is -9.39% (inactive).

Consider `FC(F)(F)c1ccccc1-n1ccnc1`, for which the Potency is 2.19 µM (active).

With `NCCS`, the “activity change, negative = inhibition” value was -16.2% [at 53 µM] (inactive).

`COP(=O)(OC)OC(c1ccc(Cl)cc1)P(=O)(OC)OC` (stereo unspecified): the “activity change, negative = inhibition” value is -0.374% [at 53 µM] (inactive).

Turning to `COc1ccc(-c2cc(=O)c3c(O)cc(O[C@@H]4O[C@H](CO[C@@H]5O[C@@H](C)[C@H](O)[C@@H](O)[C@H]5O)[C@@H](O)[C@H](O)[C@H]4O)cc3o2)cc1O`, the “activity change, negative = inhibition” value was 0.188% [at 53 µM] (inactive).

In the case of `Cc1nc2n(c(=O)c1CCN1CCC(c3noc4cc(F)ccc34)CC1)CCC[C@H]2O`, the Potency is 6.01 µM (active).

For `COc1cc(C(=S)N2CCOCC2)cc(OC)c1OC`, the “activity change, negative = inhibition” value was 0.57% [at 53 µM] (inactive).

For `CC(C)C(=O)OCc1cccc(OC(=O)[C@@H]2N3C(=O)[C@@H](NC(=O)Cc4ccccc4)[C@H]3SC2(C)C)c1`, the “activity change, negative = inhibition” value was -16.1% [at 53 µM] (inactive).

In the case of `OCCCCC(O)CO` (stereo unspecified), the “activity change, negative = inhibition” value was 2.36% (inactive).

Regarding `CC(S)C(=O)NCC(=O)O` (stereo unspecified), the “activity change, negative = inhibition” value was 1.01% [at 53 µM] (inactive).

Take `Cc1cccc(C)c1OCC(C)N` (stereo unspecified): the Potency was 13.8 µM (active).

For the compound `CC/C=C\CC1=C(C)CCC1=O`, the “activity change, negative = inhibition” value is -0.674% (inactive).

For `CC(=O)CCCCn1c(=O)c2c(ncn2C)n(C)c1=O`, the “activity change, negative = inhibition” value is -0.786% [at 53 µM] (inactive).

For `C[C@@H](O)[C@H]1C(=O)N2C(C(=O)O)=C(SCCN=CN)C[C@H]12`, the “activity change, negative = inhibition” value was -14.3% [at 53 µM] (inactive).

As for `C[C@H](CCC(=O)O)[C@H]1CC[C@H]2[C@@H]3C(=O)C[C@@H]4CC(=O)CC[C@]4(C)[C@H]3CC(=O)[C@]12C`, the “activity change, negative = inhibition” value was -0.523% [at 53 µM] (inactive).

In the case of `O=C1c2ccccc2C(=O)C1c1ccccc1`, the “activity change, negative = inhibition” value is -0.562% [at 53 µM] (inactive).

As to `Cc1cc2cc3c(C)cc(=O)oc3c(C)c2o1`, the “activity change, negative = inhibition” value was -3.94% [at 53 µM] (inactive).

Regarding `CC(=C(CCOC(=O)C(C)C)SSC(CCOC(=O)C(C)C)=C(C)N(C=O)Cc1cnc(C)nc1N)N(C=O)Cc1cnc(C)nc1N`, the “activity change, negative = inhibition” value was -19.5% [at 53 µM] (inactive).

`CC1(CO)CN(c2ccccc2)NC1=O` (stereo unspecified): the Potency was 28.3 µM (active).

For the compound `C=C(C)C(=O)OCCN(CC)CC`, the “activity change, negative = inhibition” value was 1.85% (inactive).

For `C=C(C)C1CCC(C)(O)CC1` (stereo unspecified), the “activity change, negative = inhibition” value was -15.9% (inactive).

With `CO[C@@H]1[C@@H](OC(N)=O)[C@@H](O)[C@H](Oc2ccc3c(O)c(NC(=O)c4ccc(O)c(CC=C(C)C)c4)c(=O)oc3c2C)OC1(C)C`, the “activity change, negative = inhibition” value is -8.33% [at 53 µM] (inactive).

On to `CCOc1cc(NC(C)=O)ccc1C(=O)OC`, for which the “activity change, negative = inhibition” value was -7.41% [at 53 µM] (inactive).

Turning to `COCCOCCOCCOCCOCCO`, the “activity change, negative = inhibition” value was 3.28% (inactive).

On to `O=C1c2ccccc2C(=O)c2cc(S(=O)(=O)O)ccc21`, for which the Potency was 40.1 µM (active).

The target in a further experiment is Cytochrome P450 2C19 (Homo sapiens) (UniProt P33261). Kind of experiment: Cytochrome P450 Family 2 Subfamily C Member 19 (CYP2C19) small molecule antagonists: luciferase reporter qHTS assay (AID 1671197). Note: nearly all actives have a fitted effect of over 65% in size. To be noted: P450-Glo CYP2C19 enzyme, luciferin luminescence, 1 h; series mostly up to 115 µM; activity change, negative = inhibition: at the top concentration. The method, boiled down: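 P450-Glo CYP2C19 screening system; proluciferin substrate; DMSO compound stocks; 10 min RT preincubation; NADPH regeneration, 1 h at 37C; luciferin detection reagent, 20 min RT; luminescence as RLU.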
Chain of Cytochrome P450 2C19 (Homo sapiens) (P33261 whole entry, looked up): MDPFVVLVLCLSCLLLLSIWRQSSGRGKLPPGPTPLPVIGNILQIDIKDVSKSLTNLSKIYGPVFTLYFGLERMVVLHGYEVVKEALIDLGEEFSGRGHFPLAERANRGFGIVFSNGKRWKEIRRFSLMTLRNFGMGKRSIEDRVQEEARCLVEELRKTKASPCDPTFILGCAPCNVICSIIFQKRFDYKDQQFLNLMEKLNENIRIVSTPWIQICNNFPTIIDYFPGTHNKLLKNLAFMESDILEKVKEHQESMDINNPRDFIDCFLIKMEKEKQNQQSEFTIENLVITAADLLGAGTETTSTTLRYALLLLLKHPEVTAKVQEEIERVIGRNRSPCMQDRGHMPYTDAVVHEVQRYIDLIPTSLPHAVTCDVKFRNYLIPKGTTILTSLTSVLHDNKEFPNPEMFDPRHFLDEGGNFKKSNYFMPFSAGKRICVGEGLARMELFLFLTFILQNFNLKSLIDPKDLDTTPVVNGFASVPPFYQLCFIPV
Consider `C=CCCCCCCCCCCCC`, for which the “activity change, negative = inhibition” value was 0.251% (inactive).

In the case of `C=C(C)C(=O)OCCOP(=O)(O)OCCOC(=O)C(=C)C`, the “activity change, negative = inhibition” value is -11.5% (inactive).

On to `CC(C)C[C@H](NC(=O)CNC(=O)[C@H](Cc1ccc(O)cc1)NC(=O)[C@H](CO)NC(=O)[C@H](Cc1c[nH]c2ccccc12)NC(=O)[C@H](Cc1cnc[nH]1)NC(=O)[C@@H]1CCC(=O)N1)C(=O)N[C@@H](CCCN=C(N)N)C(=O)N1CCC[C@H]1C(=O)NCC(N)=O` (stereo in doubt), for which the “activity change, negative = inhibition” value is 17.7% [at 52.9 µM] (inactive).

Turning to `O=C(CS(=O)Cc1ccco1)NC/C=C\COc1cc(CN2CCCCC2)ccn1` (stereo unspecified), the “activity change, negative = inhibition” value was 9.26% [at 52.9 µM] (inactive).

`C=COCCOCCOCCOC=C`: the Potency is 79.6 µM (active).

As to `Cc1cccc(OCC(O)CNC(C)(C)C)c1C` (stereo unspecified), the “activity change, negative = inhibition” value was -5.48% [at 52.9 µM] (inactive).

In the case of `C=C(C)C(=O)OCCNC(C)(C)C`, the Potency is 70.9 µM (active).

For the compound `FC(F)(F)c1ccccc1-n1ccnc1`, the Potency was 5.49 µM (active).

With `NCCS`, the “activity change, negative = inhibition” value was -19.6% [at 52.9 µM] (inactive).

Regarding `COP(=O)(OC)OC(c1ccc(Cl)cc1)P(=O)(OC)OC` (stereo unspecified), the “activity change, negative = inhibition” value is 8.81% [at 52.9 µM] (inactive).

Consider `COc1ccc(-c2cc(=O)c3c(O)cc(O[C@@H]4O[C@H](CO[C@@H]5O[C@@H](C)[C@H](O)[C@@H](O)[C@H]5O)[C@@H](O)[C@H](O)[C@H]4O)cc3o2)cc1O`, for which the “activity change, negative = inhibition” value was 18.9% [at 52.9 µM] (inactive).

`Cc1nc2n(c(=O)c1CCN1CCC(c3noc4cc(F)ccc34)CC1)CCC[C@H]2O`: the activity change, negative = inhibition was 18.1% [at 23.6 µM] (inactive).

On to `C[C@H](N)[C@H](O)c1cccc(O)c1`, for which the “activity change, negative = inhibition” value is 20.7% [at 52.9 µM] (inactive).

For the compound `COc1cc(C(=S)N2CCOCC2)cc(OC)c1OC`, the Potency is 21.9 µM (active).

With `CC(C)C(=O)OCc1cccc(OC(=O)[C@@H]2N3C(=O)[C@@H](NC(=O)Cc4ccccc4)[C@H]3SC2(C)C)c1`, the “activity change, negative = inhibition” value is -13.3% [at 52.9 µM] (inactive).

For `OCCCCC(O)CO` (stereo unspecified), the “activity change, negative = inhibition” value is 12.2% (inactive).

In the case of `CC(S)C(=O)NCC(=O)O` (stereo unspecified), the “activity change, negative = inhibition” value was 10.3% [at 52.9 µM] (inactive).

Regarding `Cc1cccc(C)c1OCC(C)N` (stereo unspecified), the “activity change, negative = inhibition” value is 0.964% [at 52.9 µM] (inactive).

On to `CC/C=C\CC1=C(C)CCC1=O`, for which the Potency was 63.3 µM (active).

For the compound `CC(=O)CCCCn1c(=O)c2c(ncn2C)n(C)c1=O`, the “activity change, negative = inhibition” value is 21.6% [at 52.9 µM] (inactive).

Turning to `CCN1CCc2nc(N)oc2CC1`, the “activity change, negative = inhibition” value was 1.06% [at 52.9 µM] (inactive).

For the compound `C[C@H](CCC(=O)O)[C@H]1CC[C@H]2[C@@H]3C(=O)C[C@@H]4CC(=O)CC[C@]4(C)[C@H]3CC(=O)[C@]12C`, the “activity change, negative = inhibition” value was 20.5% [at 52.9 µM] (inactive).

With `Cc1cc2cc3c(C)cc(=O)oc3c(C)c2o1`, the “activity change, negative = inhibition” value was 2.67% [at 52.9 µM] (inactive).

Take `CC(=C(CCOC(=O)C(C)C)SSC(CCOC(=O)C(C)C)=C(C)N(C=O)Cc1cnc(C)nc1N)N(C=O)Cc1cnc(C)nc1N`: the “activity change, negative = inhibition” value is 54.5% [at 52.9 µM] (inactive).

With `CC1(CO)CN(c2ccccc2)NC1=O` (stereo unspecified), the Potency was 20 µM (active).

For `Nc1ncnc(Nc2ccccc2)n1`, the “activity change, negative = inhibition” value is -15.9% [at 52.9 µM] (inactive).

For `C=C(C)C(=O)OCCN(CC)CC`, the “activity change, negative = inhibition” value is -6.97% (inactive).

As to `C=C(C)C1CCC(C)(O)CC1` (stereo unspecified), the “activity change, negative = inhibition” value is 5.17% (inactive).

In the case of `CCOc1cc(NC(C)=O)ccc1C(=O)OC`, the “activity change, negative = inhibition” value is 4.52% [at 52.9 µM] (inactive).

Consider `COCCOCCOCCOCCOCCO`, for which the “activity change, negative = inhibition” value was -17.8% (inactive).

For the compound `O=C1c2ccccc2C(=O)c2cc(S(=O)(=O)O)ccc21`, the Potency was 31.8 µM (active).
